# According to paper PMC4336329 (PLoS ONE, 2015):
# The campaign covered roughly 310,000 compounds. About 2,200 (0.71%) showed an effect of 50% or more. Effects have a minus sign here. The full list was thinned out, with strong results kept by preference.
# Target: human ether-à-go-go-related gene (hERG) potassium channel (human, UniProt Q12809)
# Experiment: primary screen, population patch clamp on CHO cells stably expressing hERG; higher = less effect of the substance
# human ether-à-go-go-related gene (hERG) potassium channel, sequence (Q12809 whole entry, looked up): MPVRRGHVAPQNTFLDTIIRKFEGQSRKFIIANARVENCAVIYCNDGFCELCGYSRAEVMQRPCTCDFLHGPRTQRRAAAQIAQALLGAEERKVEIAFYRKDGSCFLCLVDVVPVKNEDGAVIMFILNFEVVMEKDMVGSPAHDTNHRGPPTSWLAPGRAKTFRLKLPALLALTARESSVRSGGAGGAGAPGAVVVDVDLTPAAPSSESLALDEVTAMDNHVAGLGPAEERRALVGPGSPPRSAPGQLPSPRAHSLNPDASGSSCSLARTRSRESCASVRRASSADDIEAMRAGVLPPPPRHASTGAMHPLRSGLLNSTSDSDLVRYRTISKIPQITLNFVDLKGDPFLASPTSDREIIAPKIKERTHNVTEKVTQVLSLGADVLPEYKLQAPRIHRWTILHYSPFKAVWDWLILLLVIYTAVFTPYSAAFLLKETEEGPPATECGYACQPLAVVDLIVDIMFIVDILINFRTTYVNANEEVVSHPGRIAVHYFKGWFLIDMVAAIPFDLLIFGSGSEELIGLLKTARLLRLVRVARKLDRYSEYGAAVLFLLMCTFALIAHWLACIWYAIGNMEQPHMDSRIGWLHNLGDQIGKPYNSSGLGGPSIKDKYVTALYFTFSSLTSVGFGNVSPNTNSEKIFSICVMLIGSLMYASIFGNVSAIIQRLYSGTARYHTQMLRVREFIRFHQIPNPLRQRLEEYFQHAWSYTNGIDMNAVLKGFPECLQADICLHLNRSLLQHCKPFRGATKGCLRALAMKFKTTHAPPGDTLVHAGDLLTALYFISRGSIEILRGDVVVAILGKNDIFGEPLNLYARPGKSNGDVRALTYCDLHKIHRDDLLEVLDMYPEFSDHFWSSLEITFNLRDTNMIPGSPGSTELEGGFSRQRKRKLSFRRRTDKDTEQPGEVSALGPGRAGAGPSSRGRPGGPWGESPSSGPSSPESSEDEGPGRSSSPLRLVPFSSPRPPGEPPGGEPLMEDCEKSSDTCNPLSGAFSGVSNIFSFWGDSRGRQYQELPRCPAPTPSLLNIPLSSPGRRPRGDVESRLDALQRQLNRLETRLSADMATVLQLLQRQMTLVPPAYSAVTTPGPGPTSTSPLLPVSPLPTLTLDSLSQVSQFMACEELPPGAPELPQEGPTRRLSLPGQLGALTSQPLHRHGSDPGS
row,Structure (SMILES),"hERG current change (%, negative = inhibition) at 1uM [%]"
1,COc1ccc(CNC(=O)C(C)Sc2nc3ccccc3c(=O)n2CCCN2CCOCC2)cc1 (centres unmarked),-95
2,N#Cc1ccc(S(=O)(=O)N2CCN(CC(=O)Nc3ccccc3C(=O)NC3CC3)CC2)cc1,-67.3
3,C[C@]12CCC3C(CCC4=C/C(=N/OCC(=O)NC(CCC(=O)O)C(=O)O)CC[C@@]43C)C1CCC2O (some centres unmarked),10.5
4,COc1ccc(F)cc1S(=O)(=O)NCC(c1ccc2c(c1)OCO2)N1CCN(C)CC1 (centres unmarked),-12.6
5,COc1ccc(NC(=O)C2CCC(C)(C(=O)O)C2(C)C)cc1 (centres unmarked),11.1
6,CCOC(=O)c1ccc(NC(=S)N(CCCN2CCCC(C)C2)Cc2ccco2)cc1 (centres unmarked),-42.8
7,CC1(C)Cc2c(cnn2-c2ccc(F)cc2)C(NC(=O)CCn2cncn2)C1 (centres unmarked),-40.7
8,CC(Cc1ccccc1Sc1ccccc1O)N(C)C.Cl (centres unmarked),3.67
9,O=C(O)C(=O)O.c1ccc(-c2ccccc2OCCCN2CCCCCC2)cc1,-52.7
10,COc1ccc(N2CCN(C(=O)CCCSc3nc4ccccc4[nH]3)CC2)cc1,-29.6
11,O=C(O)CCC(=O)Nc1sc2c(c1C(=O)NCc1ccccc1)CCCC2,0.699
12,COc1ccc(-c2cc(-c3cccs3)nc(OC)c2C#N)cc1OC,24.6
13,NC(=O)c1ccc(NC(=O)CCCNC(=O)c2ccc(Cl)cc2)cc1,16.6
14,CC(=O)Nc1ccc(NC(=O)C(C)OC(=O)CNC(=O)c2cccs2)cc1 (centres unmarked),12.5
15,O=C(NCc1cccs1)c1ccccc1,7.23
16,CC(=O)NC(CC(=O)OCc1ccc([N+](=O)[O-])cc1)c1ccccc1 (centres unmarked),-27
17,Cc1ccc(C(=O)N/C(=C\c2ccc(-c3cc(Cl)ccc3Cl)o2)C(=O)NCc2cccnc2)cc1,5.35
18,Cc1csc2nc(NC(=O)c3ccccc3)sc(=O)c12,8.93
19,NC(=O)C1CCCN(CC(O)COCc2ccc(Cl)cc2)C1.O=C(O)C(=O)O (centres unmarked),11.5
20,O=C1c2ccccc2C(=O)N1CCn1ccnc1,17.7
21,Cc1cc2c(NC3CCCCC3)ncnc2s1.Cl,12
22,Cn1c(CCN2CCCCC2)nc2cc(NC(=O)COc3ccc(Cl)cc3)ccc21,-89.6

row,Structure (SMILES),"hERG current change (%, negative = inhibition) at 1uM [%]"
1,Cc1ccc(N(CC(=O)NC(C)(C)C)C(=O)CNC(=O)c2cccs2)cc1,7.4
2,CCCCNC(=S)Nc1ccc2nc3n(c(=O)c2c1)CCCCC3,-24.7
3,O=C1C=C(N2CCCCC2)C2(CCCCC2)O1,10.8
4,CC1(c2ccc(OC(F)F)cc2)NC(=O)N(CC(=O)Nc2ccc(N3CCCCC3)cc2)C1=O (centres unmarked),18
5,N#Cc1ccc(C(=O)Nc2nc(-c3cccs3)c(C(=O)C(F)(F)F)s2)cc1,-18.6
6,CCOc1ccc(S(=O)(=O)n2nc(C)cc2C)cc1,13.8
7,Cc1ccc2nc(SC(C)C(=O)NC3CCCc4ccccc43)[nH]c2c1 (centres unmarked),11.6
8,CSc1ncc(Cl)c(C(=O)[O-])n1.[NH3+]CCc1ccccc1,0.119
9,S=c1[nH]nc(-c2ccc(Cl)cc2)n1-c1ccc(Cl)cc1,9.56
10,Cc1ccc(NC(=O)C2CC(=O)N(CCc3ccccc3)C2)c(C)c1 (centres unmarked),2.1
11,COc1ccc(/C=N\NC(=O)c2ccccc2)cc1COc1ccc(F)cc1,4.81
12,O=C(Nc1ccc(Cl)cc1)Nc1nnc(Cc2ccc([N+](=O)[O-])cc2)s1,13.9
13,CCN1/C(=C/c2ccc3ccccc3[n+]2CCCS(=O)(=O)[O-])C=Cc2cc(C)ccc21,13
14,CCN(CC1CCCN(CCc2cccc(F)c2)C1)C(=O)c1cc2ccccc2o1 (centres unmarked),-64.7
15,Br.COc1cccc(C(=O)CN2C3=NCCCN3c3ccccc32)c1,-61.2
16,O=C(CSc1nnc(-c2ccccc2)n1Cc1ccco1)NCc1ccc2c(c1)OCO2,-22.2
17,CCCNC(=O)C(Cc1ccc(F)cc1)NC(=O)c1ccc(C#N)cc1 (centres unmarked),-17.5
18,COc1ccc(Nc2nc(C)nc3c2nnn3Cc2ccccc2)cc1OC,4.84
19,CCC(C)C1C(C#N)=C(N)Oc2n[nH]c(C)c21 (centres unmarked),14.1
20,CCOc1ccc(C(=O)CCC(=O)N2CCC(C(=O)OC)CC2)cc1,10.1
21,Cc1ccc(-c2cc(C(F)(F)F)n3nc(C(=O)Nc4ccon4)cc3n2)cc1C,7.99
22,OC(COc1ccc(F)cc1)CN1CCN(CC(O)COc2ccc(F)cc2)CC1 (centres unmarked),-51.1

row,Structure (SMILES),"hERG current change (%, negative = inhibition) at 1uM [%]"
1,Cc1ccc(NC(=O)CSc2nnc(-c3cccnc3)n2CCN2CCCCC2)cc1,-53.7
2,Cc1ccc(S(=O)(=O)N2CCN(S(=O)(=O)c3ccc(C)cc3)C2c2ccccc2)cc1,3.23
3,CC(=O)NC(=S)Nc1ccccc1N1CCN(C(=O)c2ccccc2)CC1,10.6
4,COc1ccc(NC(=O)NCCCN2CCN(c3ccccc3F)CC2)cc1,-5
5,O=C(c1cccc([N+](=O)[O-])c1)N1CCN(C(=O)c2ccco2)CC1,0.101
6,C=CCNC(=O)NS(=O)(=O)c1ccc(C)cc1,16.6
7,Cc1ccc(S(=O)(=O)N2CCN(C(=O)c3nn(C(C)C)c(=O)c4ccccc34)CC2)cc1C,5.96
8,O=C(O)C(=O)O.O=[N+]([O-])c1ccc(S(=O)(=O)N2CCN(Cc3c[nH]c4ccccc34)CC2)cc1,-10.1
9,COc1ccccc1NC(=O)Cn1nnc(-c2ccccc2NC(=O)c2ccco2)n1,14.7
10,Cc1cc(C[n+]2ccsc2N)c2ncccc2c1.[Br-],-20.1
11,Cc1nc2sc(C(c3cccs3)N3CCN(Cc4ccccc4)CC3)c(O)n2n1 (centres unmarked),-50.1
12,CCCc1cc(=O)oc2c(C)c(OCC(=O)NCCN3CCOCC3)ccc12,-6.02
13,COc1ccccc1CNC(=O)C1CCN(S(=O)(=O)c2ccc3c(c2)OCCCO3)CC1,-1.02
14,CCOc1ccccc1-n1c(SCC(=O)NC(C)CC)nnc1-c1ccoc1C (centres unmarked),-2.44
15,O=C(NCCCn1ccnc1)/C(=C/c1ccco1)NC(=O)c1ccco1,-10.2
16,OC1(c2ccc(Cl)cc2)CCN(Cc2cn[nH]c2-c2ccc(F)cc2)CC1,-27.2
17,CC1=Nc2cc(C(=O)NCCCN3CCOCC3)ccc2Sc2c(C)ccc(C)c21,14.7
18,COc1ccc(OC(=O)NCCc2ccccc2)cc1,12.2
19,CCCCCC(=O)N1CCN(CCN=CC2=C(O)CC(c3ccco3)CC2=O)CC1 (centres unmarked),-74.7
20,CCc1nnc(NC(=O)CN2CCN(C(=O)c3ccccc3)CC2)s1,10.9
21,CC(/C=N/NC(=O)c1ccncc1)=C\c1ccco1,14.7
22,COc1cc(C)ccc1OCc1cc(C(=O)N(C)CCCN2CCOCC2)no1,-7.67

row,Structure (SMILES),"hERG current change (%, negative = inhibition) at 1uM [%]"
1,CC1CCCCC12NC(=O)N(CC(=O)Nc1ccc(N3CCOCC3)cc1)C2=O (centres unmarked),4.35
2,Cn1cc(CN2CCC(n3nccc3NC(=O)c3ccccc3Cl)CC2)cn1,-4.32
3,Cc1cccc(OCC(=O)N2CCOCC2)c1,17.1
4,Cc1ccc(Nc2c3c(nc4ccccc24)CCC3)cc1.Cl,-57.7
5,CCCN=Cc1c(CCC)[nH]n(-c2nc3ccccc3s2)c1=O,-4.61
6,CS(=O)(=O)O.Oc1ccc(C2CNCCc3c2cc(O)c(O)c3Cl)cc1 (centres unmarked),-0.982
7,COC(=O)c1ccc(-c2nc(O)c(C)s2)cc1,9.1
8,Cc1cc(N2CCN(c3ccc(F)cc3)CC2)n2ncnc2n1,-14.8
9,COC(=O)c1oc2ccc(OC)cc2c1N,14.9
10,CCCCCCN1C=CC=C/C1=C\C=C(C#N)C#N,-69.9
11,CCCCn1c(N)c(C(=O)NCCN2CCOCC2)c2nc3ccccc3nc21,-21
12,COc1ccc(/C=C(\NC(=O)c2ccc(C)cc2)C(=O)NCCCn2ccnc2)cc1,-91.7
13,CN1CCN(c2ccccc2NC(=O)Cc2ccc(Cl)cc2)CC1,-59.4
14,Cc1cc(=O)oc2cc(OCCCN3C(=O)c4ccccc4C3=O)ccc12,-0.574
15,Cc1cc([N+](=O)[O-])ccc1NC(=O)CN1CCN(Cc2ccccc2)CC1,-73.7
16,Cc1ccc(N2C(=O)CC(N3CCN(C4CCc5ccccc5C4)CC3)C2=O)cc1 (centres unmarked),-59
17,CCOC(=O)c1c(CN2CCN(C)CC2)n(C)c2cc(Br)c(OC)cc12,-12.4
18,COc1cc(CN2CCN(c3ccccc3C)CC2)cc([N+](=O)[O-])c1O,7.17
19,CC(=O)c1nc2ccccc2n1Cc1ccccc1,9.31
20,O=C(CN1C(=O)CCSc2ccccc21)Nc1ccc2c(c1)OCO2,-4.53
